From PubChem BioAssay
ST2 inh = blocks human ST2 binding to IL-33 | AlphaLISA ST2-Fc/biotin-IL-33 interaction, 1 h | inhibition, % for hits at 17 µM | hit rate 2.3% among 78,000; in the data active = inhibition above about 30%
Target sequence (Q01638 whole entry, looked up): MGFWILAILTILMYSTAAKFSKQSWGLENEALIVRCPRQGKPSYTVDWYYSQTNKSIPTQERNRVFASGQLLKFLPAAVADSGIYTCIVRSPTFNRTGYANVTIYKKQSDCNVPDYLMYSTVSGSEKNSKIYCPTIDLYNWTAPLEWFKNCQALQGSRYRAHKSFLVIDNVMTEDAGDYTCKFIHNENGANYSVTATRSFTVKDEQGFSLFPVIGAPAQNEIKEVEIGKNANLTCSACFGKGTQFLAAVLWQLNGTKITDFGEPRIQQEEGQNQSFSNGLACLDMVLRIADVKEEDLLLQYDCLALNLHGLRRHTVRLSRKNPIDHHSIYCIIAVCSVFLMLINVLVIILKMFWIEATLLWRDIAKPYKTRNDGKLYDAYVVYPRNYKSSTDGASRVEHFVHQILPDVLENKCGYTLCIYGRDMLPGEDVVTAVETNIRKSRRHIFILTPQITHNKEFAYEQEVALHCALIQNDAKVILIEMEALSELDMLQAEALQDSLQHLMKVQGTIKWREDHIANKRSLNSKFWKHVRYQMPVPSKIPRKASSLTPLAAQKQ
Starred values were filed as active, the others as inactive; i = inactive; ! = a repeat was not active. The sample as a whole holds a higher share of hits than the screen did.

SMILES	ST2 inh
O=C(Nc1cccc(F)c1)c1cccc(OCc2ccccc2)c1	i
COc1ccc(N/C=C(/c2cc(O)ccc2O)[N+](=O)[O-])cc1	45.0%*
Cc1cccc(-c2nc(S(=O)(=O)c3ccccc3)c(N3CCOCC3)o2)c1	i
O=C(NC1CCCCCC1)c1ccc(Cn2c(=O)[nH]c3ccsc3c2=O)cc1	i
COc1cc(Br)c(/C=C2\C(=O)N(c3ccccc3)N=C2C)cc1OC	i
Cc1ccc(NC(=O)CCC(=O)O)c(C)c1	i
CC(=O)Nc1cccc(OCc2cc(=O)n3cc(Cl)ccc3n2)c1	i
O=C(O)c1ccccc1N=Cc1nc(-c2ccccc2F)oc1O	i
Cc1cccc(C(=O)Nc2ccc(S(=O)(=O)N3CCCCC3C)cc2)c1 (stereo unspecified)	i
CCC(CO)N(Cc1cccnc1)Cc1nccn1C (stereo unspecified)	i
N=Nc1[nH]c(N)c2ccccc12	46.0%*
N#Cc1cccc(-c2ccnc(N[C@H]3CO[C@H]4[C@@H]3OC[C@@H]4NC(=O)c3ccc(C(F)(F)F)cc3)n2)c1	i
Brc1ccc(-c2cn3ccccc3n2)s1	i
Cn1ccc2c(-c3ccccc3C(N)=O)ccnc21	i
CC(C)Oc1ccc(CC2CC(=O)N(c3ccccc3)C2=O)cc1 (stereo unspecified)	i
CCOc1ccccc1C(=O)NCc1nc2cccnc2n1CCOC	i
N/C(=N/OC(=O)c1ccccc1Cl)c1ccccc1	i
Cc1ccoc1C(=O)NCC(c1sccc1C)N(C)C (stereo unspecified)	i
CN1CCN(c2ccc([N+](=O)[O-])cc2S(=O)(=O)N2CCN(C)CC2)CC1	i
CCc1ccccc1NC(=O)c1ccccc1[N+](=O)[O-]	i
O=C(CCC1CCCC1)Nc1ccc(F)cc1	i
CCN(CC)/C(=C\C(=O)c1ccc([N+](=O)[O-])cc1)c1ccccc1	31.0%*
Cc1nc(CC(=O)N(C)C(C)c2ccc3c(c2)OCCO3)cs1 (stereo unspecified)	i
Cc1cc(N2CCN(C)CC2)nc2ccc(NC(=O)CCC(=O)NCCC(C)C)cc12	i
COc1cc([N+](=O)[O-])cc(CN2CCN(c3cc(C)ccc3C)CC2)c1O	41.0%*
SMILES	ST2 inh
CC(C)NC(=O)c1cc2n(n1)C(C(F)(F)F)CC(c1ccc(Cl)c(Cl)c1)N2 (stereo unspecified)	i
O=S(=O)(c1ccccc1)c1nc(-c2ccco2)oc1SCc1ccccc1F	i
COC(=O)c1c(NC(=O)c2sc3ccccc3c2Cl)sc2c1CCN(C)C2	37.0%*
COc1ccc(/C=C(\C#N)c2nc(-c3ccc(C)cc3)cs2)cc1	60.0%*
O=C(CCCc1ccccc1)Nc1ccncc1	i
N#CCOc1nc(N2CCCCC2)nc(N2CCCCC2)n1	i
Cn1c(=O)c(-c2ccccc2N)nc2cc3ccccc3cc21	32.0%*
COc1ccc2cc3cc(C(=O)NCCCN4CCN(Cc5ccccc5)CC4)oc3nc2c1	i
COc1ccc(Cl)cc1/C=C1\C(=O)N(c2ccc(Cl)c(C(=O)O)c2)N=C1C	74.0%*
CC(C)(CC(=O)O)CC(=O)N[C@H]1CO[C@H]2[C@@H]1OC[C@@H]2n1nnnc1Oc1cccc(N2CCOCC2)c1	i
CC(=O)Nc1ccc(S(=O)(=O)Nc2ccccc2Cl)cc1	i
N#C/C(=C\c1ccc(-c2ccc3c(c2)C(=O)NC3=O)o1)c1nc2ncc(Br)cc2[nH]1	33.0%*
COc1ccc(N=C2NC(=O)C(CO)(CO)S2)cc1	i
O=C(Cn1c(=O)oc2ccccc21)Nc1ccc(Cl)cc1Cl	46.0%*
C=CCOC(=O)C1=C(C)N=C2SCCC(=O)N2C1c1ccc(OCC=C)cc1 (stereo unspecified)	i
CCOC(=O)Nc1ccc(C(C)CC)cc1 (stereo unspecified)	i
Nc1nonc1-c1noc(COc2ccc(Br)cc2)n1	i
COc1ccc(OC)c(NS(=O)(=O)c2ccccc2)c1	i
COc1cc(C(c2ccc(C)o2)c2ccc(C)o2)c([N+](=O)[O-])cc1OC	36.0%*
Cc1ccc(-c2nc3cnccn3c2Nc2ccc3c(c2)OCO3)o1	i
Cc1nc(SCC(=O)Nc2ccc(Cl)c(Cl)c2)[nH]c(=O)c1Cc1ccccc1	i
Cc1ccc(S(=O)(=O)NC2CCC(NS(=O)(=O)c3ccc(C)cc3)CC2)cc1 (stereo unspecified)	i
CCSCCOC(=O)C1=C(C)NC2=C(C(=O)CCC2)C1c1cc(OC)ccc1OC (stereo unspecified)	i
CC1CCN(c2nc(-c3ccc(C(C)C)cc3)c3c(N)[nH]nc3n2)CC1	i
Cc1ccc(C(C)C)c(OCCNCc2ccco2)c1	i
O=C(Nc1ccc(N2CCOCC2)cc1)c1ccccc1	i
Cc1ccc(NS(=O)(=O)c2c(C)[nH]c(=O)[nH]c2=O)c(Cl)c1	i
O=c1[nH]c2ccc(S(=O)(=O)NCCC3=CCCCC3)cc2s1	i
